{
  "source": "PubChem BioAssay AID743156",
  "about": "(Broad Institute, 2013)",
  "system": "PglD UDP-4-amino-sugar N-acetyltransferase (Campylobacter jejuni)",
  "assay": "PglD acetyltransferase inhibitors, confirmation, biochemical, DTNB absorbance, single point, cherry-picked samples (AID 743156);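 further: initial rate of CoA release by acetyl transfer from AcCoA to the UDP-4-amino sugar; 0% = median of neutral control wells and 100% = median of positive control wells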",
  "settings": "Purified C. jejuni PglD, DTNB absorbance 412 nm; at 20 µM; hits give high values",
  "note": "The other results are listed elsewhere or left out. A number with no mark means an inactive call.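 How the source made its calls: active means mean inhibition across replicates of at least 20% with every single replicate also at 20% or more; inconclusive means mean inhibition at least 20% but some replicate falls below 20%; inactive means mean inhibition under 20% and not all replicates reach it.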",
  "data": [
    {"compound": "c1ccc2sc(N3CCNCC3)nc2c1", "values": [
      {"measurement": "inhibition", "result": 8.98, "unit": "%"}
    ]}
  ]
}
